Test results published in PubChem BioAssay AID488 (PCMD, 2006).
The campaign covered roughly 62,000 compounds. About 40 (0.06%) were called active. The full list was thinned out, with actives kept by preference. A number with no mark means an inactive call. No stated cut-off is given here; in the data, active means inhibition above about 22% (passing the limit was not always enough); inconclusive means no clear call, values can overlap the other calls.

The compounds below were run against Cathepsin B (Homo sapiens) (UniProt P07858) (assay: cathepsin B inhibitors from pooled compounds, primary screen, biochemical, compound mixtures, AMC fluorescence (AID 488;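 further: 0% = enzyme without compound and 100% = no enzyme blank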)). Conditions: Purified cathepsin B, AMC dipeptide fluorescence, active compounds read high,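 ten-compound pools at 5 µM per compound and 50 µM total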.

SMILES	inhibition
O=C(OCc1ccccc1F)c1ccc2c(c1)OCCO2	8.22%
COC(=O)c1cc(OC)c(OC)cc1NC(=O)C1CCCO1 (stereo unspecified)	-0.18%
Cc1nc2cc(S(=O)(=O)C(F)(F)F)ccc2s1	1.09%
COc1ccc(-c2ccnc(SCC(=O)N3CCOCC3)n2)cc1	-0.81%
Cc1ccc(-c2noc(-c3ccccc3C(=O)NCC3CCCO3)n2)cc1 (stereo unspecified)	-4.67%
CCCn1c(SCC(=O)N2CCc3ccccc32)nnc1-c1ccncc1	5.11%
COc1ccc(C(=O)Nc2ccc3c(c2)OCO3)cc1OC	1.18%
CCC(=O)c1ccc(OCC(O)CN2CCN(c3cccc(C(F)(F)F)c3)CC2)cc1 (stereo unspecified)	2.81%
Cc1nc2nc[nH]n2c(=O)c1NC(=O)c1cccc(OCC(C)C)c1	0.08%
Cc1cc(NC(=O)COn2nnc3ccccc32)no1	1.15%
Cc1c(C(=O)Nc2ccccc2Cl)oc2ccc(S(=O)(=O)N3CCC4(CC3)OCCO4)cc12	6.83%
COC(=O)c1cc(C(=O)CSc2nc(C)cc(C)n2)ccc1O	1.56%
CCOc1ccc2[nH]c(=O)c(CN(Cc3nnnn3Cc3ccccc3)CC3CCCO3)cc2c1 (stereo unspecified)	3.02%
CCOC(=O)Cc1csc(NC(=O)CN(C)S(=O)(=O)c2ccc3c(c2)CCC(=O)N3)n1	3.69%
COc1ccc(C(CC(=O)O)NC(=O)Cc2ccccc2)cc1 (stereo unspecified)	-0.455%
O=C(CN1CCOCC1)Nc1c2c(nc3c1CCC3)CCC2	0.235%
CSC1=N/C(=C\C=C\c2cccs2)C(=O)S1	9%
COc1nc(NCc2ccc(Cl)cc2)nc(OC)n1	6.46%
O=C(CSc1nnc(-c2ccco2)n1Cc1ccccc1)NC(=O)NCc1ccco1	-0.985%
CCOC(=O)c1c(CN2CCOCC2)n(-c2ccccc2)c2ccc(O)cc12	4.31%
Cc1ccccc1S(=O)(=O)Cc1ccc(C(=O)NCCN2CCCCC2C)o1 (stereo unspecified)	3.67%
CSc1ccc(Cl)c(C(=O)OCC(=O)N2CC(C)OC(C)C2)c1 (stereo unspecified)	-10.2%
Cc1ccc2cccc(S(=O)(=O)N3CCN(c4ccccc4F)CC3)c2n1	2.15%
COc1ccc(CCN2CNc3c(c(=O)n(C)c(=O)n3C)C2)cc1OC	0.085%

SMILES	inhibition
O=C(Cn1c(-c2cncs2)nc2ccccc21)NC1CCCC1	1.92%
COC(=O)C1=C(C)NC(=O)NC1/C=C/c1ccccc1 (stereo unspecified)	4.12%
COC(=O)Cn1c(=NC(=O)CSCC(=O)Nc2cc(C)on2)sc2ccccc21	-5.38%
CC1=NCCN1S(=O)(=O)c1ccc(Br)c(C)c1	-3%
COc1cc(=O)[nH]c(=O)n1C(=O)Cc1ccccc1	3.21%
O=C(Cn1cnc2c(cnn2-c2ccccc2)c1=O)NCc1ccccc1	-0.45%
COc1ccc(NS(=O)(=O)c2ccc(NC(C)=O)cc2)cc1OC	2.73%
O=C(CCN1C(=O)C2C3C=CC(C3)C2C1=O)Nc1ccccc1F (stereo unspecified)	1.56%
CCn1c(COc2cccc(OC)c2)nnc1SCC(=O)N1CCOCC1	2.62%
CC1=CC(C)(C)N(C(=O)CSc2nnc(-c3ccccc3)o2)c2ccc(C)cc21	1.93%
CCCCn1c(CN2CCN(CCO)CC2)nc2ccccc21	2.92%
N#Cc1cccc(NC(=O)CCC2CCCC2)c1	0.985%
CCCNc1ncnc2sc(C)c(C)c12	2.56%
CSCCC(NC(=O)c1ccc(=O)n(C)n1)c1nc2ccccc2[nH]1 (stereo unspecified)	-2.06%
CC1Oc2ccccc2N(Cc2cccnc2)C1=O (stereo unspecified)	4.41%
CC(=O)c1c(N2CCOCC2)nc(=S)n(Cc2ccccc2)c1C	-2.31%
CCOc1ccc(NC(=O)CCS(=O)(=O)c2cccc3nsnc23)cc1	1.87%
C=CCN(c1ccc(C(N)=O)cc1)S(C)(=O)=O	1.82%
COc1cccc(NS(=O)(=O)c2ccc3[nH]cc(C(=O)NCCCOC(C)C)c(=O)c3c2)c1	5.5%
CCOc1cc(-c2nc3cc(C)ccn3c2NCC2CCCO2)ccc1O (stereo unspecified)	-4.66%
CCCCn1c(CCCNC(=O)CC)nc2ccccc21	1.44%
CC1=C(C(N)=O)C(c2ccc3c(c2)OCO3)n2nc(-c3cccc(C)c3)nc2N1 (stereo unspecified)	-4.66%
C=CCn1c(=N)n(CC(O)COc2ccc(OC)cc2)c2ccccc21 (stereo unspecified)	4.16%
CCN1CCN(c2c(Cl)cccc2NC(=O)c2ccc(Br)o2)CC1	5.68%

SMILES	inhibition
CC(C)(C)Nc1c(N)c(=O)oc2ccccc12	1.79%
O=C(NCc1ccccn1)c1c(O)c2c([nH]c1=O)CCCC2	4.33%
CCCc1nc(N)nc2c1C(=O)CC(C)(C)C2	3.17%
NC(=O)C1CCN(C(=O)c2ccc(C(F)(F)F)cc2)CC1	-1.58%
CCN(CC)S(=O)(=O)c1ccc2nc(COC(=O)c3n[nH]c4ccccc34)[nH]c2c1	3.42%
CC(C)c1ccc(NS(=O)(=O)c2cn(C)c(=O)n(C)c2=O)cc1	3.38%
C/C(Cl)=C\Cn1c(Nc2cccc(C)c2)nc2c1c(=O)n(C)c(=O)n2C	5.3%
O=C(CN1C(=O)NC2(CCCCC2)C1=O)NCCC1=CCCCC1	4.21%
CC1(C)Oc2ccc(C(=O)N3CCOCC3)cc2N(CC(=O)Nc2ccccc2)C1=O	-0.39%
Cc1ccc(Cn2nnc3c(=O)n(CC(=O)N4CCCCC4)cnc32)cc1	-4.83%
O=C(Cn1cnc2c(cnn2-c2ccc(F)cc2)c1=O)NCCc1ccccc1	-5.56%
CN1CCN(C(=O)C2C3C=CC(C3)C2C(=O)O)CC1 (stereo unspecified)	5.22%
Cc1ccc(SCCN2C(=O)NC(C)(C)C2=O)cc1	3.79%
CC(C)(C)NC(=O)NC(=O)COC(=O)Cn1c(C(F)(F)F)nc2ccccc21	0.995%
CCOC(=O)CSc1nnc(CNC(=O)c2cccs2)n1-c1ccccc1	3.94%
CCc1ccc(-c2nnn(Cc3nc4ccccc4s3)n2)cc1	4.33%
O=C(O)CCN1C(=O)CC2(CCCCC2)C1=O	-0.755%
Cc1cc(Nc2ccc(Br)cc2F)n2ncnc2n1	-2.18%
COC(=O)c1c(NC(=O)CCN2CCOCC2)sc2c1CCCC2	3.41%
O=C(Cn1cc(C(=O)c2cccs2)c2ccccc21)NCc1cccs1	-1.35%
O=C(COc1ccc(F)cc1)N(CC1=CCS(=O)(=O)C1)c1ccccc1	-3.79%
Nc1nonc1-c1nc2ccccc2n1Cc1ccc(F)cc1	79.6% (active)
O=C(NCc1ccc(Cl)c(Cl)c1)c1cccnc1	-2.21%
Cc1nc2ccc(S(=O)(=O)NC(C(=O)N3CCCCCC3)C(C)C)cc2s1 (stereo unspecified)	6.23%

SMILES	inhibition
O=C(NCCN1CCOCC1)c1ccc2c(c1)ncn2C1CCCC1	2.62%
COC(=O)C1C(=O)CC(C)(O)C(C(=O)OC)C1c1ccc2c(c1)OCO2 (stereo unspecified)	1.84%
O=C1NC(Nc2nc3ccccc3s2)(C(F)(F)F)C(=O)N1C1CCCCC1 (stereo unspecified)	1.35%
N#CCCn1ncc2ccccc21	-3.63%
COc1ccc(C(C)=O)cc1COC(=O)Cn1cnc2ccccc2c1=O	-0.265%
Cc1ccc(C(=O)NCC(=O)O)cc1S(=O)(=O)N1CCCCC1	1.96%
COC(=O)COc1ccc(S(=O)(=O)Nc2ccc(NC(C)=O)cc2)cc1	0.2%
Cn1c2ccccc2c2c(C(=O)N3CCN(c4ccc(F)cc4)CC3)cn(C3CCCC3)c(=O)c21	4.51%
O=C(CCS(=O)(=O)c1cccc2nonc12)NCCc1ccccc1Cl	4.8%
CCOC(=O)CSc1nnc(CNC(=O)c2cccs2)n1-c1cc(OC)ccc1OC	0.53%
COCCOC(=O)C1=C(C)N=c2s/c(=C\c3cccs3)c(=O)n2C1c1cccs1 (stereo unspecified)	5.37%
COc1ccc(CC(=O)c2ccc(O)cc2O)cc1OC	-2.36%
O=C(c1ccc(=O)[nH]c1)N(Cc1ccco1)C1(C(=O)NC2CCCCC2)CCCCC1	2.12%
CCN(C(=O)CSc1ncn[nH]1)c1cccc2ccccc12	5.46%
Cc1ccc(N2CCN(S(=O)(=O)c3ccc(F)cc3)CC2)c(C)c1	-2.33%
CCOC(=O)c1cc2occc2n1CC(=O)N1CCN(C(=O)c2ccco2)CC1	0.785%
COC(=O)c1ccc(CSc2nncn2C)cc1	6.61%
CCCCN(CC)C(=O)CN(C)S(=O)(=O)c1cccc2nsnc12	0.445%
Cn1cccc1Cc1nnc(SCC(=O)NCCc2ccccc2)n1-c1ccc(F)cc1	4.42%
COC(=O)C1=C(N)Oc2cc(C)oc(=O)c2C1c1cccnc1 (stereo unspecified)	1.64%
CCOC(=O)COc1ccc(Cl)cc1C1NC(=O)NC(C)=C1C(C)=O (stereo unspecified)	-5.4%
COC(C)(C)[C@]12CC(O)(C(C)C)ON1[C@H]1CCCCC1N2O (stereo partly specified)	-3.22%
O=C(NCCN1C(=O)C2C3C=CC(C3)C2C1=O)Nc1ccccn1 (stereo unspecified)	7.59%
CC(=O)Nc1ccc(S(=O)(=O)Nc2ccc(N3CCOCC3)c(F)c2)cc1	1.35%
